Results published in PubChem BioAssay (Tox21).
Results filed as inconclusive are left out. Calls of active or inactive are those of the source. Calls come from the whole dose curve.

Legend:
[1] = target: Acetylcholinesterase (Homo sapiens) (UniProt P22303); test: Acetylcholinesterase (AChE) small molecule antagonists: colormetric cell-based qHTS assay (AID 1347395); conditions: SH-SY5Y cells AChE activity, colorimetric (Ellman); series mostly up to 115 µM; note: nearly all actives have a fitted effect of over 30% in size
Chain of Acetylcholinesterase (Homo sapiens) (P22303 whole entry, looked up): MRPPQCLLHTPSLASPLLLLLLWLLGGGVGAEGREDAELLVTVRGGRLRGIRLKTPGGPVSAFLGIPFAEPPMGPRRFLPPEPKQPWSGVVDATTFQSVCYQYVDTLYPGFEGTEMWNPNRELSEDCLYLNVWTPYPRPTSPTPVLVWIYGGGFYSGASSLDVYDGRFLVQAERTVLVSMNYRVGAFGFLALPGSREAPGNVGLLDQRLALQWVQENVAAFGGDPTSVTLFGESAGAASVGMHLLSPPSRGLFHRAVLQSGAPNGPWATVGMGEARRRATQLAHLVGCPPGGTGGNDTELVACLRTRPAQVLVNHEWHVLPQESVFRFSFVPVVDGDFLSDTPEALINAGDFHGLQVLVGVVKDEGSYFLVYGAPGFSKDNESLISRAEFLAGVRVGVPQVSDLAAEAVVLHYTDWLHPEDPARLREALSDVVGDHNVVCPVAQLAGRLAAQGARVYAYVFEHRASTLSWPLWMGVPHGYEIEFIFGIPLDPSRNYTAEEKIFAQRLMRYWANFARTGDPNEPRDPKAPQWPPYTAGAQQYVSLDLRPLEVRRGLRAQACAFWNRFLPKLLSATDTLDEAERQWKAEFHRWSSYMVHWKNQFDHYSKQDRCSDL
In short: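 Endogenous AChE of human neuroblastoma SH-SY5Y cells was measured with an Ellman-type DTNB/acetylthiocholine mix. Compound pretreatment lasted 30 min at 37 C; substrate reaction ran 90 min at 37 C.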

[2] = target: Acetylcholinesterase (Homo sapiens) (UniProt P22303); test: Acetylcholinesterase (AChE) small molecule antagonists: enzyme-based qHTS assay (AID 1347397); conditions: Potency: AChE enzyme activity inhibition; outcome: AChE enzyme activity inhibition; series mostly up to 115 µM; note: nearly all actives have a fitted effect of over 55% in size
In short: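 Enzyme inhibition was scored from DTNB-detected thiocholine formed by recombinant human AChE acting on acetylthiocholine. The 30 min compound preincubation and 10 min substrate reaction were both run at room temperature, with DMSO as vehicle control.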

[3] = target: Acetylcholinesterase (Homo sapiens) (UniProt P22303); test: Acetylcholinesterase (AChE) small molecule antagonists: fluorescence cell-based qHTS assay (AID 1347398); conditions: SH-SY5Y cells; Potency: AChE activity; outcome: AChE activity; series mostly up to 115 µM; note: nearly all actives have a fitted effect of over 50% in size
In short: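 Endogenous acetylcholinesterase of SH-SY5Y neuroblastoma cells is measured in situ. After overnight attachment and 30 min compound exposure, cells receive acetylthiocholine and Thiolite Green; fluorescence is read after 40 min at room temperature.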

[4] = target: Acetylcholinesterase (Homo sapiens) (UniProt P22303); test: Acetylcholinesterase (AChE) small molecule antagonists: enzyme-based qHTS assay with human liver microsomes (AID 1347399); conditions: Potency: qHTS inhibition; outcome: qHTS inhibition; series mostly up to 115 µM; note: nearly all actives have a fitted effect of over 60% in size
In short: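 Recombinant human AChE (50 mU/mL in the enzyme mix) and human liver microsomes (0.25 mg/mL final) were preincubated with compound and NADPH (0.25 mg/mL final) for 30 min at 37 C. Acetylthiocholine/DTNB was then added; thiocholine was read colorimetrically after 10 min at room temperature.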

Measured: Potency

CCCCCCOC(=O)CCCCC
inactive: all assays above

CCOC(=O)C(=O)c1csc(NC=O)n1
inactive: all assays above

CC(=O)c1cnccn1
inactive: all assays above

CCC/C=C/CO
inactive: all assays above

CC(C)C1CCC(O)CC1 (stereo not given)
inactive: all assays above

CCCCCCCCCCCCCCCCOS(=O)(=O)O
inactive: all assays above

C[C@@]12CCC[C@H]1[C@@H]1CC[C@H]3C[C@@H](O)CC[C@]3(C)[C@H]1CC2
inactive: all assays above

CCN(CC)CCCN(c1ccccc1)C1Cc2ccccc2C1
inactive: all assays above

CC(C)(C)C(=O)Oc1ccc(S(=O)(=O)Nc2ccccc2C(=O)NCC(=O)O)cc1
inactive: all assays above

CN(Cc1ccc(C(C)(C)C)cc1)Cc1cccc2ccccc12
inactive: all assays above

C=CC(OCC)OCC
inactive: all assays above

O=C(C1CCCCC1)N1CC(=O)N2CCCc3ccccc3C2C1 (stereo not given)
inactive: all assays above

[O-][n+]1ccc(Cl)cc1
inactive: all assays above

CN(C)CCCO[C@@H]1[C@H]2OC(C)(C)O[C@H]2O[C@@H]1C(O)CO (stereo not given in full)
inactive: all assays above

CCCCOC(=O)/C=C\C(=O)OCCCC
inactive: all assays above
